Results: PubChem BioAssay (Tox21)
Results filed as inconclusive are left out. Where a call stands in place of a potency, no number is given. Active and inactive are the calls of the source. Calls come from the whole dose curve; as a rule, active = well fitted curve in the direction sought with a large enough effect in the repeat runs; inconclusive = weak or mixed curves; inactive = no such curve, though single readings can be large; an effect the other way counts as inactive or inconclusive.

System: not listed separately
Assay: qHTS assay to identify aromatase inhibitors - cell viability counter screen (AID 743084);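 note: cells stimulated with testosterone during compound exposure; nearly all actives have a fitted effect of over 55% in size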; note: potency is the fitted concentration of half-maximal effect
Details: MCF-7 aro ERE viability, CellTiter-Fluor, 24 h; series mostly up to 70.3 µM

Row | Structure (SMILES) | Potency
1 | COP(=S)(OC)Oc1ccc(S(N)(=O)=O)cc1 | inactive
2 | Cc1coc2c1CCC(C)C2 (configuration not stated) | inactive
3 | CCN(CC)CCOC(=O)C(C)(c1ccccc1)c1ccccc1 | inactive
4 | COc1cccc2c1cc([N+](=O)[O-])c1c(C(=O)O)cc3c(c12)OCO3 | 24.3 µM (active)
5 | Fc1ccc(C2(Cn3cncn3)OC2c2ccccc2Cl)cc1 (configuration not stated) | inactive
6 | COCC(=O)N(c1c(C)cccc1C)N1CCOC1=O | inactive

Target: Aryl hydrocarbon receptor (Homo sapiens) (UniProt P35869)
Sequence (P35869 whole entry, looked up): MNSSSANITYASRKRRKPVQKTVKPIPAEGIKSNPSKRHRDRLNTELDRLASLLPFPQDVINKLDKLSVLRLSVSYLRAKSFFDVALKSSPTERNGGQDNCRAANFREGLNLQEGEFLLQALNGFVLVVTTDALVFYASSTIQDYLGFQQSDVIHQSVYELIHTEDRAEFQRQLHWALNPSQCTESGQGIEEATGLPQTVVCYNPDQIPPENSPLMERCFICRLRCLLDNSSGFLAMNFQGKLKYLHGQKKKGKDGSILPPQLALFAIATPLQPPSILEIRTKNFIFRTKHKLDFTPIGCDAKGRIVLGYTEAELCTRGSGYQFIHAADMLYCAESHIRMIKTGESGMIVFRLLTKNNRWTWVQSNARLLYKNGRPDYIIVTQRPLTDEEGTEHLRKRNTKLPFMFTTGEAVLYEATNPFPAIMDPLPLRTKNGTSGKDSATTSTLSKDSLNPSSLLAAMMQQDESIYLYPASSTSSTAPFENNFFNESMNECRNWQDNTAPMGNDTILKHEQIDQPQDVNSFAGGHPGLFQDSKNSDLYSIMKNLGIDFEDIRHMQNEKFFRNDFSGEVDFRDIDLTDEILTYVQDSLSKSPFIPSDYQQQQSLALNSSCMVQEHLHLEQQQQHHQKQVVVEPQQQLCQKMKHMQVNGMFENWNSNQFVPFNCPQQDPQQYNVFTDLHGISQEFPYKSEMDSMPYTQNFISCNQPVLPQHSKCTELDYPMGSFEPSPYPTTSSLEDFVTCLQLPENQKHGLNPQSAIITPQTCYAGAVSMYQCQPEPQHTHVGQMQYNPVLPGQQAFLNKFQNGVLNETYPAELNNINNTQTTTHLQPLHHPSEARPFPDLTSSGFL
Assay: qHTS assay to identify small molecule that activate the aryl hydrocarbon receptor (AhR) signaling pathway (AID 743085); note: nearly all actives have a fitted effect of over 15% in size; note: potency is the fitted concentration of half-maximal effect
Details: HepG2 AhR-luc (HG2L7.5c1), luciferase, 24 h; series mostly up to 70.3 µM
Summary of the method: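 Reporter assay in engineered HepG2 line HG2L7.5c1, whose plasmid carries twenty dioxin responsive elements upstream of firefly luciferase. Treatment lasted 24 h at 37C; ONE-Glo luminescence gauged induction.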

Row | Structure (SMILES) | Potency
7 | CC1(C(=O)Nc2ccc(O)c(Cl)c2Cl)CCCCC1 | inactive
8 | CC(C=O)Cc1ccc2c(c1)OCO2 (configuration not stated) | inactive
9 | O=S(=O)(O)C(F)(F)C(F)(F)C(F)(F)C(F)(F)C(F)(F)C(F)(F)F | inactive
10 | CC(C)(C)NCC(O)c1cc(Cl)c(N)c(Cl)c1 (configuration not stated) | inactive
11 | O=[N+]([O-])c1cc(Cl)c(Cl)c(Cl)c1 | inactive
12 | O=C(CCN1CC1)OCC(CO)(COC(=O)CCN1CC1)COC(=O)CCN1CC1 | inactive
13 | CCOP(=S)(Oc1cnc(C(C)(C)C)nc1)OC(C)C (configuration not stated) | 54.5 µM (active)
14 | Nc1c(Br)cc([N+](=O)[O-])cc1[N+](=O)[O-] | 13.8 µM (active)
15 | O=C(NCO)NCO | inactive

System: not listed separately
Assay: qHTS assay to identify small molecule that activate the aryl hydrocarbon receptor (AhR) signaling pathway - cell viability counter screen (AID 743086);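 note: HepG2 liver cells carrying the AhR DRE luciferase reporter; nearly all actives have a fitted effect of over 45% in size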
Details: HepG2-AhR-luc viability, CellTiter-Fluor, 24 h; series mostly up to 70.3 µM
Summary of the method: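 HepG2-AhR-luc (HG2L7.5c1) cells, 4000/well, treated 24 h at 37 C with compound; viability measured as CellTiter-Fluor fluorescence after 30 min in the same wells as the luciferase read.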

Row | Structure (SMILES) | outcome
16 | NC1=NC(=O)C(c2ccccc2)O1 (configuration not stated) | inactive
17 | CC1(C(=O)Nc2ccc(O)c(Cl)c2Cl)CCCCC1 | inactive
18 | CCC#N | inactive
19 | CC(C=O)Cc1ccc2c(c1)OCO2 (configuration not stated) | inactive
20 | CN1C[C@@H](NS(=O)(=O)N(C)C)C[C@@H]2c3cccc4c3c(cn4C)C[C@H]21 | inactive
21 | CC1CCC(=O)O1 (configuration not stated) | inactive
22 | Cc1coc2c1CCC(C)C2 (configuration not stated) | inactive
23 | O=S(=O)(O)C(F)(F)C(F)(F)C(F)(F)C(F)(F)C(F)(F)C(F)(F)F | inactive
24 | CC(C)(C)NCC(O)c1cc(Cl)c(N)c(Cl)c1 (configuration not stated) | inactive
25 | O=[N+]([O-])c1cc(Cl)c(Cl)c(Cl)c1 | inactive
26 | COCC(=O)N(c1c(C)cccc1C)N1CCOC1=O | inactive
27 | O=C(CCN1CC1)OCC(CO)(COC(=O)CCN1CC1)COC(=O)CCN1CC1 | inactive
28 | COC(=O)COc1ccc(Cl)cc1Cl | inactive
29 | CCNc1nc(NC(C)C)nc(OC)n1 | inactive
30 | CCOP(=S)(Oc1cnc(C(C)(C)C)nc1)OC(C)C (configuration not stated) | inactive
31 | CCCCC(=O)Cl | inactive
32 | O=C(NCO)NCO | inactive
